Measured values reported in the supplement of paper PMC11732987, “Enantioselective OTUD7B fragment discovery through chemoproteomics screening and high-throughput optimisation” (Communications Chemistry, 2025).

Assays:
Assay in all cases: log2 ratio of Biotin-Ahx-Ub-VS probe labelling (fragment/DMSO); higher = less target engagement (more negative = stronger competition), active = hit call of the paper (q ≤ 0.05, log2 ratio ≤ -1)
Settings in all cases: compound concentration: 200 uM; treatment time: 3 h
USP19 = target: T1, USP19 (UniProt O94966)
T1 sequence (whole entry): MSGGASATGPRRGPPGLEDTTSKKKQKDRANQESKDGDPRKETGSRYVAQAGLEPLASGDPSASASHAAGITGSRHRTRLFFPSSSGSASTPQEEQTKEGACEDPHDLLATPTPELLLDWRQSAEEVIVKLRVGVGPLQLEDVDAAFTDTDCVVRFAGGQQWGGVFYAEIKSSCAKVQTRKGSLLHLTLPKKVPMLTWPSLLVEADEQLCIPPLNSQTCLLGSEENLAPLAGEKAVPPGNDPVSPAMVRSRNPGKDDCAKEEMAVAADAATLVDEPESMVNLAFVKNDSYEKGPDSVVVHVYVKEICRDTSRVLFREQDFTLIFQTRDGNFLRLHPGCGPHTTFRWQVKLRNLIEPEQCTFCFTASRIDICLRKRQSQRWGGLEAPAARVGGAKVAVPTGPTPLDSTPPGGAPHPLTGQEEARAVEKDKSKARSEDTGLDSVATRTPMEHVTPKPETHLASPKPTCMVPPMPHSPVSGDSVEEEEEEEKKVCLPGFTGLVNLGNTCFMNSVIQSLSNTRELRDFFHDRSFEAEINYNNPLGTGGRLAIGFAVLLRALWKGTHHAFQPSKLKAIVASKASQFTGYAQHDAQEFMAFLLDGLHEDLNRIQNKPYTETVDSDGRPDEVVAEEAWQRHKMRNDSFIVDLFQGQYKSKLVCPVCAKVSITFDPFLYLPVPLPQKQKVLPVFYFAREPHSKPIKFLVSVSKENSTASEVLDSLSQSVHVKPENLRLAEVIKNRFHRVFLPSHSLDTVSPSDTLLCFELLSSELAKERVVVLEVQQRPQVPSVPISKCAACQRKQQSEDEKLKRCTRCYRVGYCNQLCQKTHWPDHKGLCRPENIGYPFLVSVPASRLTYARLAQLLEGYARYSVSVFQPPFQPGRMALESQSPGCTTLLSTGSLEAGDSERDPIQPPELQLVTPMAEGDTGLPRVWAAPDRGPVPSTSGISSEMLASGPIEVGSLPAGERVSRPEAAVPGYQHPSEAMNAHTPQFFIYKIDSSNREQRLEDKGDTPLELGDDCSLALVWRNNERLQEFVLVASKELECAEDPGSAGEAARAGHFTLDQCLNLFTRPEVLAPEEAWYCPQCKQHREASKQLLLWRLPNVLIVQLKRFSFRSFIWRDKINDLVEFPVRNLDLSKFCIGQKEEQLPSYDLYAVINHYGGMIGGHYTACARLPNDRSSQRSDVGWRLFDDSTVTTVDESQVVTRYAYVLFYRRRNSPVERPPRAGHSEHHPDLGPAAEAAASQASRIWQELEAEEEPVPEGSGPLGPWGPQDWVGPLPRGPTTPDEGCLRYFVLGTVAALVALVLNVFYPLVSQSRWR
Outline: (§1)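 Each value is an average log2 ratio of fragment to vehicle, tested by unpaired t-test. The underlying Spectronaut label-free quantities were global-median-normalised, and only proteins with ≥2 unique peptides were included. Triplicate HEK293T lysate samples (495 µg) were exposed to fragment at 200 µM or vehicle for 3 h, then to Biotin-Ahx-Ub-VS at 0.5 µM final for 1 h, before NeutrAvidin enrichment of labelled DUBs, LysC and trypsin digestion, and diaPASEF LC-MS/MS.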

USP22 = target: T2, USP22 (UniProt Q9UPT9)
T2 sequence (whole entry): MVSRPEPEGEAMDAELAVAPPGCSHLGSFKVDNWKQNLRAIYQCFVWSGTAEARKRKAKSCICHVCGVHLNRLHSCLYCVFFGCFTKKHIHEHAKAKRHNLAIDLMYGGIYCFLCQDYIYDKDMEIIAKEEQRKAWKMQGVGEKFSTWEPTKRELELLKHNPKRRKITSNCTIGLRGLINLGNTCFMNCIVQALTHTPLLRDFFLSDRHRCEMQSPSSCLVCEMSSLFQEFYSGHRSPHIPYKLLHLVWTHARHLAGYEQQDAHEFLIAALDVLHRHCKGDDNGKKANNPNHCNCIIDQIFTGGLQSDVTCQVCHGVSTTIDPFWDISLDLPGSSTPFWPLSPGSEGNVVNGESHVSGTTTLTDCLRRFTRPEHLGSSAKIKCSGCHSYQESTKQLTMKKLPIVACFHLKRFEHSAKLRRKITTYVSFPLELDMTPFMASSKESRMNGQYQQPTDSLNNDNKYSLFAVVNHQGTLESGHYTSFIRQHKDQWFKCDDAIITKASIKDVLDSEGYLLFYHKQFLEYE
Outline: as §1

USP24 = USP24 (UniProt Q9UPU5)
USP24, sequence (Q9UPU5 whole entry): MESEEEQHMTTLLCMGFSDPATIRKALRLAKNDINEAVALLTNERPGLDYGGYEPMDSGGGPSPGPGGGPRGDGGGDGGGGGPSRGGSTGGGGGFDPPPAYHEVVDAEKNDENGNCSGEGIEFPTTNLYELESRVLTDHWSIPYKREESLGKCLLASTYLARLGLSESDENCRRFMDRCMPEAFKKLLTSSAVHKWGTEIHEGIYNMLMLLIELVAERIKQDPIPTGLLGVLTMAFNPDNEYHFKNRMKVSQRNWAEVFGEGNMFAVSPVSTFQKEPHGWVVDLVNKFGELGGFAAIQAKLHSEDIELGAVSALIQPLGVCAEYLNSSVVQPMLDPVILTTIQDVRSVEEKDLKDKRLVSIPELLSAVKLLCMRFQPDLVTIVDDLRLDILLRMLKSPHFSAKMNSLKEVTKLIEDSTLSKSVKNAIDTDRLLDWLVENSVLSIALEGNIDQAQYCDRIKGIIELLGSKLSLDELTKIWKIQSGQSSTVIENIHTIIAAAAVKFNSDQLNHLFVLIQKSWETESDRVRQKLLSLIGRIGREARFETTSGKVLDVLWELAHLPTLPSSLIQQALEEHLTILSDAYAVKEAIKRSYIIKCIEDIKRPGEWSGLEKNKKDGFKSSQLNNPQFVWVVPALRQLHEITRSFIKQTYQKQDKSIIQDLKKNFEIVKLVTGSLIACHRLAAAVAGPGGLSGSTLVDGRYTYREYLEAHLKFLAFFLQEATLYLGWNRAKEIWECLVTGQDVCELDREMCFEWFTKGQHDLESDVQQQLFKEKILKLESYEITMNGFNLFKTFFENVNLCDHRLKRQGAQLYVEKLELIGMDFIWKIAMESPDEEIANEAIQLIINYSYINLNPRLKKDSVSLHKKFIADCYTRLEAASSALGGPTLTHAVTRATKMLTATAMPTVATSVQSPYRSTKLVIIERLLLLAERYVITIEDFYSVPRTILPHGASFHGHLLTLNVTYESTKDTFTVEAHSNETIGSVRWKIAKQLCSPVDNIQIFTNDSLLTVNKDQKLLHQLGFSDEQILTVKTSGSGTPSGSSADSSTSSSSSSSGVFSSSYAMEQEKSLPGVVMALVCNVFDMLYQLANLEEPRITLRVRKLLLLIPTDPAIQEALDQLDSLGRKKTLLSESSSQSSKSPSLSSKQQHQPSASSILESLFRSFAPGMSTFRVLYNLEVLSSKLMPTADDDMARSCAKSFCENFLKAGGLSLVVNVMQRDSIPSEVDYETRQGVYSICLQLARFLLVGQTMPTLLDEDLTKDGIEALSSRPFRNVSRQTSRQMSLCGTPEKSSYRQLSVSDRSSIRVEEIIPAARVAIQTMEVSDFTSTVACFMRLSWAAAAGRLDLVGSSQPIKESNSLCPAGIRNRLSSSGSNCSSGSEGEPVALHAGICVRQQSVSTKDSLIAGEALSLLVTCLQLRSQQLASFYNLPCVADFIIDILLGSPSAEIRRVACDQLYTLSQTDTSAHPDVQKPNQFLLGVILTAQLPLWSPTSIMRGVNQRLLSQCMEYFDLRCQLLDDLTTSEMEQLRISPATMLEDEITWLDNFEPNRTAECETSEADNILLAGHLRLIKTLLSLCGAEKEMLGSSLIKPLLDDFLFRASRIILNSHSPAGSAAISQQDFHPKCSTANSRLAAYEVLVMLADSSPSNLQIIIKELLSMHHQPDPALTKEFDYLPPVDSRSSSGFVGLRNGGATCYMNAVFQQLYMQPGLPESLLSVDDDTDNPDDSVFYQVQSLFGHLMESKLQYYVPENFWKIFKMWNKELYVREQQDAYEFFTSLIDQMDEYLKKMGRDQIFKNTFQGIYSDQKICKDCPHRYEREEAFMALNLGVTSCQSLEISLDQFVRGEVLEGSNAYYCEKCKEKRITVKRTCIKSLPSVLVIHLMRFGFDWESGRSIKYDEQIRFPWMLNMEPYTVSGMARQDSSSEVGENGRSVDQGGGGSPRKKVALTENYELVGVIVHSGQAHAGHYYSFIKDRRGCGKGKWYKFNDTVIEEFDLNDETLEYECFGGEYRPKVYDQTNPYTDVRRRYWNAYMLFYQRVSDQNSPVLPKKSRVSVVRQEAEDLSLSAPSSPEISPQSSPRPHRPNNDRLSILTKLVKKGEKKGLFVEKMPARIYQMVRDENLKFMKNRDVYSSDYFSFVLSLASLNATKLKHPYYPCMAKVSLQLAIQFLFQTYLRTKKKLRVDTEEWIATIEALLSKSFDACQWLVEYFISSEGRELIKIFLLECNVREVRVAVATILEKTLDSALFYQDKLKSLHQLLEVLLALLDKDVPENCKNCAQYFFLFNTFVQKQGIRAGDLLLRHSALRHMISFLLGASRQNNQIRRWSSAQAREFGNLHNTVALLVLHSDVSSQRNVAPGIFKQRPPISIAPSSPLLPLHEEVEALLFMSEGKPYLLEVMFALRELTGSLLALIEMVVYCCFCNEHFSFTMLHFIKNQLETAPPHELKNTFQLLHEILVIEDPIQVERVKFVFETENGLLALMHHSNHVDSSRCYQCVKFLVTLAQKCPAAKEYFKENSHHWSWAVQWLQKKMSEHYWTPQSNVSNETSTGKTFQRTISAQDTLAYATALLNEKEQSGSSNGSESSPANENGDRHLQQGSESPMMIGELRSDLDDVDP
Outline: as §1

USP25 = target: T3, USP25 (UniProt Q9UHP3)
T3 sequence (whole entry): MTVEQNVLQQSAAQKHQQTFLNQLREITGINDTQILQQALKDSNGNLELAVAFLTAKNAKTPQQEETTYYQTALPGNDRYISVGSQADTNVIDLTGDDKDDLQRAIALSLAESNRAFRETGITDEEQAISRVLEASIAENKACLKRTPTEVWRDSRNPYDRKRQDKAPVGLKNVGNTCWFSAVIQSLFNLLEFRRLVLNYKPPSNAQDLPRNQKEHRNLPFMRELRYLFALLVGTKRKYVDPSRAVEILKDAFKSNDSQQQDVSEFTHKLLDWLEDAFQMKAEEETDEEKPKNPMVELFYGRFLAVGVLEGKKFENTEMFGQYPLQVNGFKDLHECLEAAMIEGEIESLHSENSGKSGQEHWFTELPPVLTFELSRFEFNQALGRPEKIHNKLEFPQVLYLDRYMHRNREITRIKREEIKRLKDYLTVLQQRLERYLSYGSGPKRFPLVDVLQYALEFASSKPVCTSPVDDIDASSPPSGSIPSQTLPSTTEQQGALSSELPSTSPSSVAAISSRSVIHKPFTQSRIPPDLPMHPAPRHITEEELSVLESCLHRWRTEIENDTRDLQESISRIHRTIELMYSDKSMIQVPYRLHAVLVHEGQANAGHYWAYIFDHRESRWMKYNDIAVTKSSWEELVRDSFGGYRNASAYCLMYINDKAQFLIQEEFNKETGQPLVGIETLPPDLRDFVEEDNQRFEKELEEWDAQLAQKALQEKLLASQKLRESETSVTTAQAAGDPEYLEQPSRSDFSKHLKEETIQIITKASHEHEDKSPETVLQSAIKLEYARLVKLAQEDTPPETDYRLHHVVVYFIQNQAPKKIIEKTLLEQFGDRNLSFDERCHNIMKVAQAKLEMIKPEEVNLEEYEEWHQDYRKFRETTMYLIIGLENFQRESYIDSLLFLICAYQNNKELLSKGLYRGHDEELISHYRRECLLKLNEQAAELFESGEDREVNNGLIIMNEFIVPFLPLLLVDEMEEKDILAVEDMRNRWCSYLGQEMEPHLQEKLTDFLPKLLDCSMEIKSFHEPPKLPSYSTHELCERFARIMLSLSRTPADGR
Outline: as §1

USP28 = target: T4, USP28 (UniProt Q96RU2)
T4 sequence (whole entry): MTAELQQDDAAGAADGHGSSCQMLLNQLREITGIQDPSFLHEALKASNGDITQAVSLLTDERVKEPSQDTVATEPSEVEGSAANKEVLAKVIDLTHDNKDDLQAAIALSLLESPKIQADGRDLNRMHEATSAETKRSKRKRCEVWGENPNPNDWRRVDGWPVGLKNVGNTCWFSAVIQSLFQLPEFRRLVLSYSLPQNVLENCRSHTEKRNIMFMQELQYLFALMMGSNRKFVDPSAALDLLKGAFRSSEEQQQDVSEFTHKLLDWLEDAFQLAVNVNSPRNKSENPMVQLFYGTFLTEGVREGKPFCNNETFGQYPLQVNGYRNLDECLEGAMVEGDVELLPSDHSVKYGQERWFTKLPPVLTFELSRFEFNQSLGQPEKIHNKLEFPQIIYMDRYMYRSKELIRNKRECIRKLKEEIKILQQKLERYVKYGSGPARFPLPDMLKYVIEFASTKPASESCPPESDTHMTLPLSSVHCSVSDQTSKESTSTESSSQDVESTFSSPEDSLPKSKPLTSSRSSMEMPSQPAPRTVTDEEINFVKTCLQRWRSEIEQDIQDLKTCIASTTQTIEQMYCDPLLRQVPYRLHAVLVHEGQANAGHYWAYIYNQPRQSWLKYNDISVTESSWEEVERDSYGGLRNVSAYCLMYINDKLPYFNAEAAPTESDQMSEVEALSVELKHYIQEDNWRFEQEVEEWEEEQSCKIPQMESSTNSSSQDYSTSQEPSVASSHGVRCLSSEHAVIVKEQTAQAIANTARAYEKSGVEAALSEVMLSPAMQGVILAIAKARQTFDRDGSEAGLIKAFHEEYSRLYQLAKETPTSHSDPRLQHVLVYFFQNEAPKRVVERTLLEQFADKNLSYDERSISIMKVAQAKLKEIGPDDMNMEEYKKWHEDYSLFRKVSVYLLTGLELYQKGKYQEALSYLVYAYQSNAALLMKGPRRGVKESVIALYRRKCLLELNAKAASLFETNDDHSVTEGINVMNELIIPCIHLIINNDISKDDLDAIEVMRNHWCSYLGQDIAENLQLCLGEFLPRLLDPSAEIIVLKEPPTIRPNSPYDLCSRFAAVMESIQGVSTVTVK
Outline: as §1

Measured: log2 ratio of Biotin-Ahx-Ub-VS probe labelling

O=C(CCl)NC1CCC(C(F)(F)F)CC1 (stereo not given)
inactive: USP19 -0.155 | USP22 0.067 | USP24 -0.771 | USP25 -0.322 | USP28 -0.705
